Assay results as given in the supplement of paper PMC12645437, “Orthogonal IMiD-Degron Pairs Induce Selective Protein Degradation in Cells” (ACS Chemical Biology, 2025).
Over roughly 8,300 sequences, “log2 fold change of degron read counts, EGFP-low vs EGFP+ sorted cells (limma voom), compound-induced degradation” has its median near -1.1; the highest 2% begin near 3.2. This is one part of a sample in which the highest values are shown more often than they occur.

T1: CRBN, Q96SW2
T1 chain: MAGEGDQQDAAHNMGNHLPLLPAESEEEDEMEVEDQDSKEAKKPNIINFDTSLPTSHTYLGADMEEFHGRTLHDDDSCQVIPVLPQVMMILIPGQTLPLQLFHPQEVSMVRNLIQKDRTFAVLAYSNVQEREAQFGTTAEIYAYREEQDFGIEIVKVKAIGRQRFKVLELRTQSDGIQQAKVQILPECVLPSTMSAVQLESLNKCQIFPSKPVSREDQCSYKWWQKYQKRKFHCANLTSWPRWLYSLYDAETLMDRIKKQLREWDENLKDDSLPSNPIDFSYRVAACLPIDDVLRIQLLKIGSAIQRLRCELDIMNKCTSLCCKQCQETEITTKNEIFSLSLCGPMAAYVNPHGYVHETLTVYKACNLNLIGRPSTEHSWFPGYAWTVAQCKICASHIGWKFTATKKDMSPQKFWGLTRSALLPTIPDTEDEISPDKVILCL


Molecular target: T1, CRBN, Q96SW2
Test: log2 fold change of degron read counts, EGFP-low vs EGFP+ sorted cells (limma voom), compound-induced degradation; higher = more compound-induced degradation of the degron-EGFP fusion; degrons are variants of IKZF1/3 zinc finger 2; compound dose not given here
Conditions: Jurkat, 18 h
[1] = compound: compound 19 (5-tert-butyl-thalidomide)
[2] = compound: compound 22 (5-morpholino-thalidomide)
[3] = compound: compound 33 (diphenyl IMiD analogue)
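Note: pooled lentiviral library of zinc finger degron-EGFP fusions in mCherry-positive Jurkat cells, FACS-sorted after compound exposure, with degron abundance counted by next-generation sequencing.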

| Sequence | log2 fold change of degron read counts [1] | log2 fold change of degron read counts [2] | log2 fold change of degron read counts [3] | log2 fold change of degron read counts (compound: thalidomide) |
| --- | --- | --- | --- | --- |
| FVCEQCGADFTQKGNLLRHIKL [46F_47V_49E_50Q_52G_53A_54D_55F_67L_, Q9UKT9] | -3.51 | -2.64 | -2.37 | -2.14 |
| FCCNICGAKFTQKGNLLRHIKL [46F_47C_49N_50I_52G_53A_54K_55F_67L_, Q9UKT9] | 1.13 | 0.951 | -1.32 | 1.19 |
| FKCPICGRAFTQKGNLLRHIKL [46F_47K_49P_50I_52G_53R_54A_55F_67L_, Q9UKT9] | -2.37 | -1.6 | -2.65 | -0.307 |
| FHCEVCGAAFTQKGNLLRHIKL [46F_47H_49E_50V_52G_53A_54A_55F_67L_, Q9UKT9] | 3.08 | 2.89 | 1.84 | 0.737 |
| FWCEVCGAAFTQKGNLLRHIKL [46F_47W_49E_50V_52G_53A_54A_55F_67L_, Q9UKT9] | 3.39 | 3.9 | 2.77 | 1.54 |
| FYCEVCGAAFTQKGNLLRHIKL [46F_47Y_49E_50V_52G_53A_54A_55F_67L_, Q9UKT9] | 3.87 | 3.7 | 2.98 | 1.8 |
| FCCNVCGAAFTQKGNLLRHIKL [46F_47C_49N_50V_52G_53A_54A_55F_67L_, Q9UKT9] | 0.855 | 0.945 | 0.918 | 0.447 |
| FYCNVCGAAFTQKGNLLRHIKL [46F_47Y_49N_50V_52G_53A_54A_55F_67L_, Q9UKT9] | 1.57 | 2.01 | 1.33 | -0.954 |
| FQCEVCGAAFTQKGNLLRHIKL [46F_47Q_49E_50V_52G_53A_54A_55F_67L_, Q9UKT9] | 2.72 | 3.34 | 2.22 | 3.65 |
| FNCEVCGAAFTQKGNLLRHIKL [46F_47N_49E_50V_52G_53A_54A_55F_67L_, Q9UKT9] | 3.07 | 1.6 | 0.0337 | 0.576 |
| FMCEVCGAAFTQKGNLLRHIKL [46F_47M_49E_50V_52G_53A_54A_55F_67L_, Q9UKT9] | 2.23 | 2.48 | 2.75 | 2.28 |
| FCCEVCGAAFTQKGNLLRHIKL [46F_47C_49E_50V_52G_53A_54A_55F_67L_, Q9UKT9] | 3.57 | 2.96 | 2.1 | 2.35 |
| FGCEVCGAAFTQKGNLLRHIKL [46F_47G_49E_50V_52G_53A_54A_55F_67L_, Q9UKT9] | 2.88 | 2.24 | 1.96 | 1.02 |
| FWCNVCGAAFTQKGNLLRHIKL [46F_47W_49N_50V_52G_53A_54A_55F_67L_, Q9UKT9] | 1.25 | 2.85 | 1.15 | -0.34 |
| FYCPVCGAAFTQKGNLLRHIKL [46F_47Y_49P_50V_52G_53A_54A_55F_67L_, Q9UKT9] | 2.93 | 2.85 | 2.36 | 0.969 |
| FVCDVCGAGFTQKGNLLRHIKL [46F_47V_49D_50V_52G_53A_54G_55F_67L_, Q9UKT9] | -0.789 | 1.19 | -0.11 | 0.879 |
| FECDQCGALFTQKGNLLRHIKL [46F_47E_49D_50Q_52G_53A_54L_55F_67L_, Q9UKT9] | -3.05 | -3.86 | -3.38 | -2.52 |
| FDCNVCGAFFTQKGNLLRHIKL [46F_47D_49N_50V_52G_53A_54F_55F_67L_, Q9UKT9] | -2.06 | -2.22 | -1.25 | -1.25 |
